Laboratory results reported in PubChem BioAssay (NCI).
Compounds without any hit were thinned out: in the full panel of roughly 79,000, 15% have a hit. Values without a mark were called inactive. Active and inactive are the calls of the source. Cut-off read from the data, not from the text of the source: active = growth inhibition above about 70%; inactive = the rest.

What was measured:
[1] = NCI Yeast Anticancer Drug Screen. Data for the rad50 strain (AID 155);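 note: 0% = growth of vehicle-only cultures of the same strain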; settings: S. cerevisiae rad50 strain growth inhibition; at 50.0 µM; stronger effect = higher value
How it was run: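 Cells are treated with compound, grown, and their growth is then scored against vehicle-only cultures of the same repair-deficient yeast strain.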

[2] = NCI Yeast Anticancer Drug Screen. Data for the mec2-1 strain (AID 157); settings: S. cerevisiae mec2-1 strain, at 50.0 µM, stronger effect = higher value
How it was run: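 Test agents were screened against the mec2-1 yeast strain, with defined DNA repair or cell cycle alteration. Growth was scored as inhibition against vehicle-only controls.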

[3] = NCI Yeast Anticancer Drug Screen. Data for the sgs1 mgt1 strain (AID 161);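 note: 0% = growth of cultures given vehicle only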; settings: S. cerevisiae sgs1 mgt1 strain, at 50.0 µM, stronger effect = higher value
How it was run: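 Genetically altered yeast, compound exposure, growth inhibition relative to vehicle.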

[4] = NCI Yeast Anticancer Drug Screen. Data for the cln2 rad14 strain (AID 165);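 note: 0% = growth equal to vehicle treated cultures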; settings: S. cerevisiae cln2 rad14 strain, at 50.0 µM, stronger effect = higher value
How it was run: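 Growth of compound-exposed yeast (cln2 rad14 genotype) measured and expressed as inhibition relative to vehicle.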

[5] = NCI Yeast Anticancer Drug Screen. Data for the bub3 strain (AID 167); settings: S. cerevisiae bub3 mutant strain, at 50.0 µM, stronger effect = higher value
How it was run: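 Part of a panel of yeast mutants defective in DNA damage repair or cell cycle regulation. Each strain is grown with compound, and inhibition is calculated relative to solvent-treated cultures.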

[6] = NCI Yeast Anticancer Drug Screen. Data for the mlh1 rad18 strain (AID 175); settings: S. cerevisiae mlh1 rad18 strain growth inhibition; at 50.0 µM; stronger effect = higher value
How it was run: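 In this whole-cell yeast screen, a strain with altered DNA damage repair is challenged with compound, and its growth is measured against matched vehicle-treated controls.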

Row | SMILES | growth inhibition [1] | growth inhibition [2] | growth inhibition [3] | growth inhibition [4] | growth inhibition [5] | growth inhibition [6]
1 | SCc1ccccc1.[Cu+2] | -1.4% | -15.9% | -0.45% | -35.1% | -50.7% | -2.75%
2 | C[N+]1=C(c2cccnc2/C=N/O)OCC1(C)C | 1.3% | -19.4% | -13.7% | -5.1% | -24.4% | -33.1%
3 | C[Si](C)(C)CS(=O)[O-].[C-]#[O+].[C-]#[O+].[Fe+6].[c-]1[c-][c-][cH-][c-]1 | 0.1% | 8.8% | 20.7% | -12.2% | -3.85% | 6.65%
4 | CCN1CC2CCC1C2 (stereo unspecified) | 5.2% | -3.05% | -14.5% | 5.5% | 3.7% | 4.35%
5 | [Cl][Hg][c]1cccs1 | 99.6% (active) | 99.8% (active) | 99.5% (active) | 99.5% (active) | 99.7% (active) | 99.6% (active)
6 | [C-]#[O+].[C-]#[O+].[C-]#[O+].[C-]#[O+].[Cr].c1ccc([As](CC[As](c2ccccc2)c2ccccc2)c2ccccc2)cc1 | 22.9% | 21.4% | 8% | 6.65% | 36.2% | 29.1%
7 | O=S(=O)(F)c1ccccc1C[P+](c1ccccc1)(c1ccccc1)c1ccccc1 | 84.2% (active) | 86% (active) | 66% | 66.7% | 82.8% (active) | 91% (active)
8 | CN(C)C(=O)Oc1ccc([N+](=O)[O-])cc1OC(=O)N(C)C | 2.4% | -5.25% | 0.8% | -8.65% | 9.95% | -4.05%
9 | C/C=C1/CN2C3C[C@H]1C(CO)(C(=O)OC)[C@H]2Cc1c3n(C)c2ccccc12 (stereo partly specified) | -1.2% | -4.35% | 16.7% | -0.1% | 7% | -8.9%
10 | CN(C)NP(=O)(c1ccccc1)c1ccccc1 | 0.05% | -3.05% | -4.45% | -10.5% | 7.75% | -2.9%
11 | N.N.N.N.N.O=[N+]([O-])[O-].[Co+3].[O-][Cl+3]([O-])([O-])[O-] | -13.7% | 4.6% | -10.5% | -3.15% | -4.45% | -7.75%
12 | CCOC(=O)C1C(C=C(C)C)C1(C)C (stereo unspecified) | -14.3% | -17.4% | -8.8% | -10.8% | -16.6% | -3.95%
13 | CN(C)c1ccc(/C=C/C=C\C2=CC(=C\C=C/C=C3C=CC(=[N+](C)C)C=C3)/Sc3ccccc32)cc1 | -36.4% | -45.9% | -63.7% | -29.6% | -27.4% | -55.3%
14 | Cc1ccc(S(=O)(=O)OC2CC3c4ccccc4C2c2cccc[n+]23)cc1 (stereo unspecified) | 68% | 7.5% | 36.4% | -18.4% | 8.8% | 12.1%
15 | CC(C)C(O)(C(=O)OCC1=CCN2CCC(O)C12)C(C)O (stereo unspecified) | 2.55% | 0.1% | 25.1% | 9.55% | 12.6% | 8.5%
16 | C[C@]12CCC(=O)C[C@@H]1CC[C@@H]1[C@@H]2CC[C@]2(C)[C@@H]3OCCC[C@H]3C[C@@H]12 | 22.4% | -0.5% | 46.5% | 14.7% | 19.1% | 39.2%
17 | CCOP(=O)(OCC)/C(C#N)=C/c1cccs1 | 0.5% | -35.2% | -15.2% | -15.8% | -41.8% | -13.7%
18 | CC(=N/O)/C(C)=N\O | 21% | 14.8% | 5.7% | 13.4% | -0.4% | 40.3%
19 | O=C(NCC(O)CO)c1cc(N(CCCl)CCCl)c([N+](=O)[O-])cc1[N+](=O)[O-] (stereo unspecified) | 3.8% | -35.9% | -10.5% | -63.6% | -10.4% | 6.35%
20 | CCCCP(=O)(CCCC)CCCC.CCCCP(=O)(CCCC)CCCC.CCCCP(=O)(CCCC)CCCC.CCCCP(=O)(CCCC)CCCC.[Mn+2].[O-][Cl+3]([O-])([O-])O | 13.3% | -57.7% | -24.6% | -17.5% | -21.9% | -17.9%
21 | C=[CH][Pb]([CH]=C)([CH]=C)[O]C(C)=O | 97.2% (active) | 98% (active) | 97.9% (active) | 98.8% (active) | 98.2% (active) | 99% (active)

Row | SMILES | growth inhibition [1] | growth inhibition [2] | growth inhibition [3] | growth inhibition [4] | growth inhibition [5] | growth inhibition [6]
22 | C=C[CH2][Sn]([CH2]C=C)([CH2]CCC)[CH2]CCC | 99.4% (active) | 99.5% (active) | 99.6% (active) | 99.2% (active) | 99.5% (active) | 99.4% (active)
23 | Cc1ccc2nc(CCl)[nH]c2c1 | 31.6% | -5.65% | 34% | 18.4% | -18.1% | 58.7%
24 | Cc1cccc(CCl)c1 | -7.05% | -46.3% | -23.3% | -0.45% | -40.9% | -23.4%
25 | O=c1n(Cc2ccccc2)c2ccccc2n1CC1CS1 (stereo unspecified) | 55.5% | 21.4% | 62.9% | 4.75% | 15.8% | 31.1%
26 | N#Cc1ccc([N+](=O)[O-])cc1 | -1.15% | 9.25% | 1.7% | 1.2% | -43.8% | -43.9%
27 | CCC(O)C[As](=O)(O)c1ccccc1OC (stereo unspecified) | 5.75% | 20.2% | 2% | -1.6% | 18.1% | -1.65%
28 | CCCCCCCCCCC[CH2][Hg][Cl] | 8.6% | 3.15% | 12.4% | -18.6% | -3.45% | -3.1%
29 | N#CS.[Co+3].[NH-]CC[NH-].[NH-]CC[NH-].[NH-]CC[SH2+] | 12.2% | 43% | 13.2% | 3.2% | 35.6% | 9.65%
30 | CCOC(=O)N[N+]12CCN(CC1)CC2 | 0.45% | -2.65% | 1.95% | -12.9% | -1.2% | -11.1%
31 | COc1cc2c(c(OC)c1O)-c1ccc(OC)c(=O)cc1[C@@H](NC(=O)C(F)(F)F)CC2 | 14.5% | 28.3% | -3.25% | 15.7% | 7.9% | 11.3%
32 | CC(C)(N)Cc1ccc(N)cc1 | 15.2% | -1.55% | 7.15% | 18.4% | 2.5% | 24.4%
33 | CCC(C#N)N1CC1 (stereo unspecified) | -7.05% | 12.7% | -6.4% | 18.1% | -4.35% | 6%
34 | ClCCN(CCCN(CCCl)c1ccccc1)c1ccccc1 | 11.8% | 12.7% | 32.5% | -8.25% | -5.1% | -27.9%
35 | C=C[CH2][Sn]([Br])([c]1ccccc1)[c]1ccccc1 | 99.3% (active) | 99.2% (active) | 99.2% (active) | 98.8% (active) | 98.8% (active) | 99.3% (active)
36 | CC(=O)[O][Sn]([CH2]C1CCCC1)([CH2]C1CCCC1)[CH2]C1CCCC1 | 99.3% (active) | 99.3% (active) | 99.4% (active) | 98.9% (active) | 99% (active) | 99.1% (active)
37 | CC1CC(C)OP(Oc2ccccc2)O1 (stereo unspecified) | -24.6% | 4.05% | -21.8% | -15.7% | -7.15% | -10.5%
38 | O=C1NCN(c2ccccc2)C12CCN(Cc1ccccc1)CC2 | -4.6% | -23.7% | 14.6% | 12.3% | 3.1% | 5.5%
39 | CC1=C2[C@H]3OC(=O)[C@@H](C)[C@@H]3CC[C@@]2(C)C=CC1=O | 20.6% | 5.9% | 1.15% | 15.2% | 2.25% | 12.6%
40 | CNC(Cc1ccccc1)c1ccc(O)c(OC)c1 (stereo unspecified) | -0.5% | -15.6% | -7.35% | -35% | 5.05% | 0.75%
41 | CCOP(=O)(Cc1ccc(Cl)cc1)OCC | 33.8% | 7.9% | 17.6% | 21.4% | 15.2% | 8.05%
